# Laboratory results from the supplement of paper PMC13380429.
# Legend:
# [1] = system: Vero E6 infected with SARS-CoV-2; assay: morphology score (similarity to uninfected cells); higher = more like uninfected cells; conditions: 24 h
# [2] = system: Vero E6 infected with SARS-CoV-2; assay: SARS-CoV-2 infection rate relative to infected DMSO; higher = more infection, active = 60 or less; conditions: 24 h
Structure (SMILES),morphology score [1],SARS-CoV-2 infection rate [2]
CC(=O)Nc1ccc(OC(C)=O)cc1 [diacetamate] (10 µM),0.116,99.5% (inactive)
Cc1cc(S(=O)(=O)O)c2c(C)ccc(C(C)C)cc1-2 [sodium-gualenate] (10 µM),0.0593,96.5% (inactive)
CCC(C)(C)c1ccc(CC(C)CN2C[C@@H](C)O[C@@H](C)C2)cc1 (some centres undefined) [amorolfine] (10 µM),0.198,93% (inactive)
O=S(=O)(c1ccccc1)N(CC(F)(F)F)c1ccc(C(O)(C(F)(F)F)C(F)(F)F)cc1 (10 µM),0.0275,104% (inactive)
CNC(=O)CN(CCN(CCN(CC(=O)[O-])CC(=O)NC)CC(=O)[O-])CC(=O)[O-].[Gd+3] [gadodiamide] (10 µM),-0.0219,103% (inactive)
O=C(Nc1cc(C(F)(F)F)cc(C(F)(F)F)c1)Nc1c(Br)cc(Br)cc1-c1nnn[nH]1 (10 µM),0.192,104% (inactive)
O=C(Nc1ccccc1)N1CCN(c2nc(-c3ccccc3)ns2)CC1 (10 µM),-0.272,112% (inactive)
CC(/C=C1\SC(=S)N(CC(=O)O)C1=O)=C\c1ccccc1 [epalrestat] (10 µM),0.192,106% (inactive)
CCOC(=O)c1ncn2c1[C@@H]1CCCN1C(=O)c1cc(OC)ccc1-2 (10 µM),0.286,95% (inactive)
c1ccc(-c2n[nH]cc2-c2ccnc3ccccc23)nc1 (10 µM),-0.0555,114% (inactive)
CC[C@]1(O)C[C@@H]2CN(CCc3c([nH]c4ccccc34)[C@@](C(=O)OC)(c3cc4c(cc3OC)N(C)[C@H]3[C@@](O)(C(=O)OC)[C@H](OC(C)=O)[C@]5(CC)C=CCN6CC[C@]43[C@@H]65)C2)C1 [Vinblastine (sulfate)] (0.833333 µM),-0.0326,102% (inactive)
NC1CCN(c2c(F)cc3c(=O)c(C(=O)O)cn(C4CC4)c3c2Cl)C1 (centres undefined) [clinafloxacin] (10 µM),0.187,112% (inactive)
COc1ccc(Oc2c(Cl)cnn(C3c4ccccc4-c4ccccc43)c2=O)cc1 (10 µM),0.0752,102% (inactive)
Cc1csc(NC(=O)CSc2ccc(-c3ccccc3)nn2)n1 (10 µM),0.49,68.5% (inactive)
CC(=O)Oc1cccc(C(=O)O)c1OC(C)=O [dipyrocetyl] (10 µM),0.209,85% (inactive)
Nc1ncnc2c1c(COc1cccc(Cl)c1)nn2C1CCOCC1 (10 µM),0.00558,104% (inactive)
C[C@@H]1[C@H](O)[C@@H](C)/C=C/C=C/C=C/C=C/C=C/C=C/C=C/[C@H](O[C@@H]2O[C@H](C)[C@@H](O)[C@H](N)[C@@H]2O)C[C@@H]2O[C@](O)(C[C@@H](O)C[C@@H](O)[C@H](O)CC[C@@H](O)C[C@@H](O)CC(=O)O[C@H]1C)C[C@H](O)[C@H]2C(=O)O [amphotericin-b] (10 µM),0.132,107% (inactive)
COc1ccc(NS(=O)(=O)c2ccc(I)cc2)cc1N1CCN(C)CC1 (10 µM),0.195,98.5% (inactive)
CN1CCC(COc2cnc(-c3cccc(Cn4nc(-c5cccc(C#N)c5)ccc4=O)c3)nc2)CC1 (10 µM),0.207,100% (inactive)
Cn1c(=O)cc(N2CCC[C@@H](N)C2)n(Cc2cc(F)ccc2C#N)c1=O [trelagliptin] (10 µM),0.194,99% (inactive)
CC(O)(P(=O)(O)O)P(=O)(O)O [etidronic-acid] (10 µM),0.115,103% (inactive)

Structure (SMILES),morphology score [1],SARS-CoV-2 infection rate [2]
C=C(C)[C@@H]1CC[C@]2(C(=O)O)CC[C@]3(C)[C@H](CC[C@@H]4[C@@]5(C)CC[C@H](O)C(C)(C)[C@@H]5CC[C@]43C)[C@@H]12 [betulinic-acid] (10 µM),0.0296,108% (inactive)
CCCCc1nc(-c2ccc(OCCCN(CC)CC)cc2)cn1-c1ccc(Oc2ccc(Cl)cc2)cc1 [azeliragon] (0.833333 µM),0.129,93% (inactive)
NCCS(=O)(=O)O [taurine] (10 µM),0.19,94.5% (inactive)
CN(Cc1ccccc1)C(=O)[C@H](Cc1ccc2ccccc2c1)NC(=O)[C@@H]1C[C@@H](O)CN1C(=O)c1cn(C)c2ccccc12 (10 µM),0.179,104% (inactive)
O=C(O)c1cc(-c2ccccc2)nc2ccccc12 [cinchophen] (10 µM),0.0922,104% (inactive)
CCc1cc(/C(C)=N/OCc2ccc(C3CCCCC3)c(C(F)(F)F)c2)ccc1CN1CC(C(=O)O)C1 [siponimod] (10 µM),0.0973,100% (inactive)
Cn1c(=O)c2c(ncn2C)n(C)c1=O [caffeine] (10 µM),-0.174,113% (inactive)
CCOc1c(N2CCOCC2)cnn(C)c1=O [emorfazone] (10 µM),0.185,100% (inactive)
C[C@]12CCC(=O)C=C1C=C[C@@H]1[C@@H]2CC[C@@]2(C)[C@H]1CC[C@@]21CCC(=O)O1 [canrenone] (10 µM),0.219,94% (inactive)
CC(C)(N)Cc1ccccc1 [phentermine] (10 µM),-0.154,118% (inactive)
CN(C)C(=O)n1nnnc1Cc1ccc(-c2ccccc2)cc1 (0.833333 µM),0.00131,85% (inactive)
CC(C)(C)NC(=O)N[C@H](C(=O)N1C[C@H]2[C@@H]([C@H]1C(=O)NC(CC1CCC1)C(=O)C(N)=O)C2(C)C)C(C)(C)C (some centres undefined) [Boceprevir] (10 µM),0.133,100% (inactive)
Cc1ccc(-c2ccc(C)cn2)nc1 [abametapir] (10 µM),0.0247,106% (inactive)
Cc1cc(O)c2c(c1)C(=O)c1cccc(O)c1C2=O [chrysophanic-acid] (10 µM),-0.0993,110% (inactive)
O=S(=O)(O)NC1CCCCC1 [cyclamic-acid] (10 µM),0.146,87.5% (inactive)
O=C(N[C@@H](Cc1c[nH]c2ccccc12)C(=O)O)c1ccc(Cl)cc1 [benzotript] (10 µM),-0.049,104% (inactive)
COc1cc2c(c(OC)c1OC)-c1ccc(OC)c(=O)cc1[C@@H](NC(C)=O)CC2 [colchicine] (10 µM),-0.0542,96% (inactive)
Clc1cccc(Nc2nnc(-c3ccccc3)c3ccccc23)c1 (10 µM),0.2,94% (inactive)
O=C(O[C@H]1C[N+]2(CCCOc3ccccc3)CCC1CC2)C(O)(c1cccs1)c1cccs1 [aclidinium] (10 µM),0.136,100% (inactive)
O=C(O)CCNC(=O)c1ccccc1 [betamipron] (10 µM),0.00831,118% (inactive)
OCCNC1CCCc2c1[nH]c1ccc(-c3ccccc3)cc21 (centres undefined) [casin] (0.833333 µM),0.105,102% (inactive)

Structure (SMILES),morphology score [1],SARS-CoV-2 infection rate [2]
C=CC(C)(C)c1cc(/C=C/C(=O)c2ccc(O)cc2)c(OC)cc1O [licochalcone-A] (10 µM),-0.0626,114% (inactive)
Cn1ncc2c(N3CCOCC3)nc(-c3cccc(O)c3)nc21 (10 µM),-0.103,114% (inactive)
COc1ccc(CC2NCCc3c2[nH]c2ccc(C)cc32)c(Cl)c1OC (centres undefined) (0.833333 µM),-0.0343,104% (inactive)
Nc1cc(F)ccc1NC(=O)/C=C/c1cnn(C/C=C/c2ccccc2)c1 (0.833333 µM),-0.0979,109% (inactive)
O=C(O)C1CSCN1 (centres undefined) [timonacic] (10 µM),-0.0905,110% (inactive)
CNCCCC1(c2ccccc2)OC(C)(C)c2ccccc21 (centres undefined) [talopram] (10 µM),-0.07,111% (inactive)
CCCCOc1ccc(CC(=O)NO)cc1 [bufexamac] (10 µM),0.234,94% (inactive)
COc1ccc(Nc2ccn(-c3ccccc3)n2)cc1 (10 µM),0.166,87.5% (inactive)
Oc1c(Cl)cc(Cl)c(Cl)c1Cc1c(O)c(Cl)cc(Cl)c1Cl [hexachlorophene] (10 µM),0.167,83.5% (inactive)
OCCN1CCN(CC/C=C2/c3ccccc3Sc3ccc(Cl)cc32)CC1 [zuclopenthixol] (0.833333 µM),0.0109,110% (inactive)
CN(C(=O)/C=C/c1ccoc1)[C@@H]1CC[C@@]2(O)[C@H]3Cc4ccc(O)c5c4[C@@]2(CCN3CC2CC2)[C@H]1O5 [nalfurafine] (10 µM),-0.0681,108% (inactive)
Oc1ccc(OC2CCCCO2)cc1 (centres undefined) [deoxyarbutin] (10 µM),0.198,97% (inactive)
CC1=C(/C=C/C(C)=C/C=C/C(C)=C/C(=O)O)C(C)(C)CCC1 [tretinoin] (10 µM),-0.0366,104% (inactive)
C[C@@H]1C[C@@H]([C@H](O)CC2CC(=O)NC(=O)C2)C(=O)[C@@H](C)C1 [cycloheximide] (10 µM),0.392,69% (inactive)
COc1ccc(C(=O)CC2(O)C(=O)Nc3c(Cl)ccc(Cl)c32)cc1 (centres undefined) (0.833333 µM),0.00554,95% (inactive)
O=C(NCCO)c1cccc(-c2cc(Nc3ccc(OC(F)(F)F)cc3)ncn2)c1 (10 µM),-0.0129,98.5% (inactive)
Fc1ccc2nc(CCC#Cc3ccccn3)cn2c1 [dipraglurant] (10 µM),0.0385,103% (inactive)
N#Cc1ccc(N2N=C3c4ccc(C(=O)O)cc4CC[C@@H]3[C@@H]2C2CCCC2)cc1Cl (10 µM),-0.174,108% (inactive)
N#Cc1ccc(-c2csc(NN=C3CCCC3)n2)cc1 [remodelin] (10 µM),0.0343,100% (inactive)
CSCC[C@H](NC(=O)[C@H](Cc1ccccc1)NC(=O)CNC(=O)CNC(=O)[C@@H](N)Cc1ccc(O)cc1)C(=O)O [metenkephalin] (10 µM),0.247,91% (inactive)
